The campaign covered roughly 200,000 compounds. About 50 (0.03%) were called active. No rule for the calls is given here. Only a selection was taken, and actives are over-represented in it overall. Entries with a potency or affinity are not part of this list.
These compounds were tested against Alkaline phosphatase, tissue-nonspecific isozyme (Homo sapiens) (UniProt P05186) (assay: human TNAP enzyme activators, primary screen, biochemical, luminescent, no phosphate acceptor, uHTS (AID 1001)). Conditions: purified TNAP, luminescent activation assay, at 20 µM, hits give high values.
Alkaline phosphatase, tissue-nonspecific isozyme (Homo sapiens), sequence (P05186 whole entry, looked up): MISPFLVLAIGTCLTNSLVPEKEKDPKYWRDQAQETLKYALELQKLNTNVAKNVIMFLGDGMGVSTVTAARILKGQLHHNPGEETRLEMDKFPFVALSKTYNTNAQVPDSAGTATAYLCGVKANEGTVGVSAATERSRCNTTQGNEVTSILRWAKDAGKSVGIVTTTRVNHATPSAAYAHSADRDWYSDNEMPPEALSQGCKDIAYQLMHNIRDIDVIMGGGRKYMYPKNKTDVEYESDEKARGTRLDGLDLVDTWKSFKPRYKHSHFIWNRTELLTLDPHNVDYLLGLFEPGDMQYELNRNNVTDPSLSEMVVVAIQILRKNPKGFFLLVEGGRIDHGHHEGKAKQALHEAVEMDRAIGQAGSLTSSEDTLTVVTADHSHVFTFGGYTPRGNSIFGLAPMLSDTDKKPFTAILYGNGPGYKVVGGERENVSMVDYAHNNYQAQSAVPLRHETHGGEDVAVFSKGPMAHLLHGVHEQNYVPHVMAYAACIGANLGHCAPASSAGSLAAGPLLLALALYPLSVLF

Activation fold, inactive:
O=c1[nH]c(NCCO)nc2c1C1(CCCCC1)Cc1ccccc1-2 1
Cn1cccc1C(=O)C(=O)Nc1ccccc1C(F)(F)F 1.2
CCCCCC(=O)NNC(=O)c1ccc(F)cc1 1
COc1nc(-c2cnccn2)sc1C 1.1
C=CCNC(=O)c1cc(-c2ccc(Br)cc2)on1 1.2
CC(C)C(=O)NNC(=O)c1ccccn1 1.2
Cc1coc(C)c1C(=O)CC1(O)C(=O)N(CCc2ccccc2)c2ccccc21 (centres undefined) 1.1
COC(=O)c1ccc(N=Cc2c(C(F)(F)F)[nH][nH]c2=O)cc1 0.8
COc1ccc2nc(C)cc(SCC(=O)NNC(=O)COc3cccc4ccccc34)c2c1 2.1
CC(C)(C)c1ccc(C(=O)NNC(=O)c2ccc(Cl)cc2)cc1 1.9
COCCCNC(=O)CCC(=O)NNc1nc2ccccc2c2nc(-c3ccccc3)nn12 2.3
COc1ccc2nc(Nc3nc(CSc4nc5ccccc5[nH]4)cc(=O)[nH]3)nc(C)c2c1 2.4
CC1CCN(Cc2nc(Cl)c3c4c(sc3n2)CCC4)CC1 1
COC(=O)c1ccc2nc(Nc3nc4ccc(F)cc4s3)sc2c1 1.2
N#Cc1c(SCC(=O)O)nc(-c2ccccc2)c2c1CCCC2 1
COC(=O)NNC(=O)c1ccc(C(C)(C)C)cc1 1.1
O=C1N(CCCN2C(=O)C3(OCCO3)c3ccccc32)c2ccccc2C12OCCO2 1
Cc1cc(NC(=O)CCC(=O)N(Cc2ccco2)C(C(=O)NC2CCCCC2)c2cccs2)no1 (centres undefined) 1.1
Cc1ccc(NC(=O)NC2(C(=O)NCc3ccccc3)CCCCC2)cc1 1.1
C=CCNC(=S)NNC(=O)C(CCC(C)C)CC(C)(C)O (centres undefined) 1.1
COc1ccc(C(=O)N/C(=C\c2ccccc2)C(=O)NC(CC(C)C)C(=O)O)cc1 (centres undefined) 1.1
CCSC1=C(C#N)C2(CCCC2)C(C#N)=C(N)N1 1
COc1ccc(C2C(C(=O)OC3CCCCC3)=C(C)Nc3nnnn32)c(OC)c1OC (centres undefined) 1
CC(=O)c1ccc(NC(=O)COc2ccc3c(c2)OCO3)cc1 1.1
O=C(O[C@@H]1OC2COC(=O)c3cc(O)c(O)c(O)c3-c3c(cc(O)c(O)c3O)C(=O)O[C@@H]([C@H]1O)[C@@H]2O)c1cc(O)c(O)c(O)c1 1.3
O=c1cc(NCc2ccc3c(c2)OCO3)[nH]c(=O)n1-c1ccc(Cl)cc1 1.1
COc1cc(NC(=O)CN2CCCCC2)c(C)cc1[N+](=O)[O-] 1.1
O=C(COc1ccc(Cl)cc1)NCc1nnc(SCC(=O)NCCc2ccccc2)o1 1.1
Cc1cc2oc(=O)cc(CN3CCN(Cc4ccccc4)CC3)c2cc1Cl 1
